Shown are actives, neighbours in structure and some others; about 7.9% of the full set was active somewhere.
HT1080NT lethal = qHTS for induction of synthetic lethality in tumor cells producing 2HG: qHTS for the HT-1080-NT fibrosarcoma cell line; HT-1080-NT fibrosarcoma viability, CellTiter-Glo ATP luminescence, 48 h; Potency, µM (titrated, usually from 46.1 µM), for inactives: at the top dose activity, negative = less viability, usual class: cytotoxic; 360,000 tested, 1.6% active; AID 686970, 2013;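 further: NT is the 2HG producing partner of a matched IDH1 knockdown line; 0% = DMSO-treated cells and -100% = media-only wells without cells; nearly all actives have a fitted effect of over 55% in size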
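Read-out is CellTiter-Glo luminescence after 10 minutes at room temperature, following 48 hours' compound treatment of HT-1080-NT cells (750 cells/well, RPMI, 5% FBS, 37 degrees C).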
KB-V1 cytotox = qHTS assay for MDR1-selective chemotherapeutics: Primary screen using the drug-selected MDR subline cells KB-V1. 400,000 tested, 3.4% active. AID 1347076, 2019. Potency, µM (top dose mostly 46.1 µM), most hits filed as cytotoxic. KB-V1 MDR cells viability, CellTiter-Glo, 72 h; further: on the % scale 0 is the no-effect control and ±100 the full control effect; nearly all actives have a fitted effect of over 60% in size
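Readout: CellTiter-Glo luminescence, 10 min after addition. Cells: KB-V1 MDR subline, 72 h at 37 degrees C with compound. Analysis: corrected, normalized data fitted to concentration-effect curves.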
MCF10A rereplic = A quantitative high throughput screen for small molecules that induce DNA re-replication in MCF 10a normal breast cells; MCF 10A DNA re-replication, Hoechst nuclear intensity, 48 h; Potency, µM (top dose mostly 46.1 µM), for the others: at the top dose activity, positive = re-replication, usual class: activators; 350,000 tested, 2.9% active; AID 624296, 2012; further: % of control where 0% means no effect; nearly all actives have a fitted effect of over 50% in size
KB-3-1 tox = qHTS assay for MDR1-selective chemotherapeutics: Primary screen using the parental adenocarcinoma cell KB-3-1 | 400,000 tested, 1.4% active | KB-3-1 viability, CellTiter-Glo ATP luminescence, 72 h | Potency, µM (titrated, usually from 46.1 µM), hits mostly cytotoxic; further: on the % scale 0 is the no-effect control and ±100 the full control effect; nearly all actives have a fitted effect of over 60% in size
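Using CellTiter-Glo luminescence, growth of non-resistant KB-3-1 adenocarcinoma cells is assessed 72 h after pin-tool compound addition at 37 °C. Normalized responses across the concentration series yield fitted curves.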
HT1080 IDH1KD tx = qHTS for induction of synthetic lethality in tumor cells producing 2HG: qHTS for the HT-1080-IDH1KD cell line; HT-1080 IDH1 knockdown viability, ATP luminescence, 48 h; Potency, µM (titrated, usually from 46.1 µM), for inactives: at the highest dose activity, negative = toxicity, hits mostly cytotoxic; 360,000 tested, 2% active; AID 686971, 2013;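 further: 0% = DMSO wells and -100% = cell-free medium wells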
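Assay cells: HT-1080 with IDH1 knockdown, 750 per well, RPMI/5% FBS. Exposure: 48 h at 37 °C following 2 h pre-incubation. Read: CellTiter-Glo luminescence; fitted concentration-response, curve class assigned.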
SW480 rereplic = A quantitative high throughput screen for small molecules that induce DNA re-replication in SW480 colon adenocarcinoma cells | 340,000 tested, 1.8% active | Potency, µM (top dose mostly 46.1 µM), inactives show at the highest dose re-replication activation, usual class: activators | SW480 DNA re-replication, Hoechst DNA content imaging, 48 h; further: % of control where 0% means no effect; nearly all actives have a fitted effect of over 55% in size
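Treated cells incubate 48 hr (37 C, 5% CO2), are stained 40 min with Hoechst, and nuclear fluorescence is enumerated; a rise in nuclei with high DNA signal marks re-replication.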
* = called active by the depositor; i = inactive; ? = inconclusive; · = no result given; [ ] = dose if it differs, or a comment. The call rests on the fitted dose curve; in most records, active means well fitted curve in the direction sought with a large enough effect; inconclusive means small, poorly fitted or top-dose-only effect, or another doubt; inactive means no such curve, though single readings can be large; an effect the other way counts as inactive or inconclusive. Potency means the concentration at half of the fitted maximal effect.

SMILES	HT1080NT lethal	KB-V1 cytotox	MCF10A rereplic	KB-3-1 tox	HT1080 IDH1KD tx	SW480 rereplic
COCCCNC(=O)c1cc(Cc2ccccc2)sc1N	-0.9%	i	·	i	7.3%	·
COc1cccc(CNC(=O)c2ccc3nc(N4CCCCC4)sc3c2)c1OC	·	i	·	i	·	·
C/C(=N\NC(=O)c1c(Cl)c(C)nn1C)c1ccc(NC(=O)C2CCC2)cc1	1.64µM*	3.26µM*	?	1.03µM*	0.82µM*	1.84µM*
COC(=O)c1sccc1NC(=O)c1c(C)c(-c2cccc(Cl)c2)nc2ccccc12	2.8%	10.3µM*	13.1%	i	-11.9%	11.6%
COc1ccc(C(=O)C[n+]2ccc(N(C)C)cc2)cc1	-9.0%	i	?	5.17µM*	?	?
C=C1[C@@H](O)[C@H](Cc2ccccc2)N(Cc2ccccc2Br)S1(=O)=O	?	?	20.6µM*	?	23.1µM*	-0.5%[9.22 µM]
Cc1cccc(NC2=C(Cl)C(=O)OC2OC(=O)c2ccco2)c1 (centres undefined)	?	i	?	i	-8.7%	4.61µM*
COC(=O)c1c(C)[nH]c(C(=O)/C=C/c2ccccc2)c1C	28.1%	11.6µM*	-45.9%	i	?	-128.1%
CCOc1ccccc1CNC(=O)c1nc(-c2ccc(Cl)cc2)n2c1CCCCC2	·	i	·	i	·	·
COCCn1c(SCc2nc(N)nc(Nc3ccccc3C)n2)nc2ccccc2c1=O	-18.5%	8.2µM*	23.1%	i	4.3%	1.9%
CCCCC[C@H](C)N1C[C@H](COCc2ccccc2)Oc2cc(N3CCC[C@@H]3COC)ccc2S1(=O)=O	0.9%	?	·	i	-2.0%	·
Cc1ccccc1OCCNc1ccc(C(F)(F)F)cc1[N+](=O)[O-]	2.5%	?	16.7%	16.4µM*	2.7%	-11.2%
O=c1cc(CSc2ccccc2)[nH]c2ccc(F)cc12	·	i	·	i	·	·
c1ccc2c(N=NN3CCCCC3)ccnc2c1	·	i	·	?	·	·
Cc1ccccc1Cn1c(C)c(C(=O)N(C)Cc2ccc(F)cc2)sc1=O	9.4%	16.4µM*	·	?	4.6%	·
COc1cc(OC)c2c(-c3cccc(-c4sccc4C(C)=O)c3)cc(=O)oc2c1	4.11µM*	2.59µM*	0.651µM*	2.91µM*	3.66µM*	6.51µM*
Cc1ccc(S(=O)(=O)N2CCN(C(C)C(=O)NCC(C)c3ccccc3)CC2)cc1 (centres undefined)	5.3%	i	3.5%	i	19.3%	9.4%
CC1(C)Cc2c(cnn2-c2ccccc2)C(=O)/C1=N\NC(=O)c1ccncc1	-8.6%	i	6.9%	i	-6.9%	-7.3%
CCOC(=O)N1CCN(CC(=O)Nc2c(C(=O)OC)[nH]c3ccc(Cl)cc23)CC1	-24.8%	2.31µM*	28.8%	16.4µM*	-4.8%	1.6%
CC(C)c1ccc(OCC(=O)Nc2cc(-c3ccccc3)no2)cc1	·	?	·	i	·	·
CC(C)c1ccc(/C=N/NC(=O)c2ccccn2)cc1	?	i	17.3%	i	?	16.8%
CC1(C(=O)NCCc2ccccc2)Cc2c(-c3ccc4c(c3)OCO4)ccnc2O1 (centres undefined)	?	i	·	i	?	·
O=C(NCC(c1ccco1)N1CCCCC1)c1ccc(COc2ccc(Cl)cc2)cc1 (centres undefined)	18.4µM*	i	?	?	?	?
CCOC(=O)c1nc(NCCc2ccccc2)sc1C	6.3%	i	2.06µM*	i	8.2%	6.3%
CCOC(=O)c1ccc(NC(=O)c2cc3c(n(-c4ccc(C)cc4)c2=O)CC(C)(C)CC3=O)cc1	·	i	·	i	·	·
SMILES	HT1080NT lethal	KB-V1 cytotox	MCF10A rereplic	KB-3-1 tox	HT1080 IDH1KD tx	SW480 rereplic
COc1ccc(OCC(Cn2cnc3ccccc32)OC(C)=O)cc1 (centres undefined)	2.0%	?	5.9%	i	1.8%	-12.0%
O=C(COc1ccc(Cl)cc1Br)NCC(c1ccco1)N1CCCC1 (centres undefined)	-10.3%	5.8µM*	10.9%	i	-13.2%	-4.1%
Cc1ccc(/C=N/NC(=O)CSc2nnc(-c3ccc(Cl)cc3)n2-c2ccc(Cl)cc2)o1	18.4µM*	?	93.5%	?	?	?
CCCOc1cccc(C(=O)N(Cc2cc(OC)c(OC)c(OC)c2)C2CCS(=O)(=O)C2)c1 (centres undefined)	·	?	·	i	·	·
O=c1c2cc3c(cc2nc2sc(Nc4cccc([N+](=O)[O-])c4)nn12)OCO3	·	i	·	i	·	·
CC#CC#Cc1cccc(=O)o1	?	?	18.4µM*	i	20.6µM*	23.7%
CCc1nc2ccc(C(=O)NC3CCN(Cc4ccccc4)CC3)cn2c1N(CC)Cc1cccc(Br)c1	?	8.2µM*	·	?	23.1µM*	·
Nc1nc(Nc2ccccc2)nc(NCc2ccco2)c1[N+](=O)[O-]	-4.9%	16.4µM*	?	i	-8.6%	-5.1%
ClCCn1cnc2c(SCc3ccccc3)ncnc21	1.2%	6.51µM*	16.4%	4.11µM*	?	?
CS(=O)(=O)N1Cc2ccccc2CC1C(=O)O (centres undefined)	0.0%	i	-0.5%	i	-2.4%	-4.4%
Cc1ccccc1Nc1nc(N)nc(CSc2nc3ccccc3c(=O)n2C)n1	-17.5%	16.4µM*	?	i	-29.3%	9.3%
O=C(c1cccn2c(=O)c3cc(Br)ccc3nc12)N1CCN(c2ccccn2)CC1	-20.3%	i	3.9%	i	-8.7%	0.7%
CCc1ccc(NC(=O)CSc2nc(C)cs2)cc1	-5.3%	i	·	i	-5.9%	·
CCOC(=O)c1cnc(-n2nc(C)cc2C)nc1Nc1ccc(N(C)C)cc1	-7.6%	i	0.8%	?	-19.6%	-4.2%
CC(CCc1ccccc1)NC(=O)c1ccc(NC(=O)c2ccccc2)cc1 (centres undefined)	16.4µM*	i	?	i	12.2%	?
C#CCN(C[C@@H]1[C@@H](OC(=O)NCc2ccc(OC)c(OC)c2)[C@@H](OC(=O)NCc2ccc(OC)c(OC)c2)CN(C(=O)OC(C)C)N1C(=O)OC(C)C)S(=O)(=O)c1ccc(C)cc1	1.5%	?	·	i	-9.4%	·
Cn1c(=O)c2c(n3c4ccccc4nc13)NC(=O)CC2c1ccccc1F (centres undefined)	·	i	·	i	·	·
Cc1ncc(CO)c(CO)c1OCC(O)CN1CCN(c2ccc(F)cc2)CC1 (centres undefined)	8.7%	i	·	?	7.8%	·
